Compound activity: PubChem BioAssay, several laboratories
A selection: hits, their analogues and other compounds. The true share with any hit is near 2%.
APOBEC3G inh: inhibitors of human APOBEC3G DNA deaminase. Q9HC16. recombinant A3G, ssDNA deamination FAM/TAMRA fluorescence. inhibition, % at 20 µM. 330,000 compounds, 0.28% hits. AID 493012;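 active means inhibition of at least 40% at 20 µM, with no more than 30% in the related APOBEC3A deaminase screen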;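 further: plate controls were DMSO wells with A3G for no effect and wells lacking A3G enzyme for full effect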
APOBEC3A inh: human APOBEC3A DNA deaminase inhibition. P31941. recombinant A3A, FAM/TAMRA ssDNA deamination fluorescence. inhibition, % at 20 µM. 330,000 compounds, 0.41% hits;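 active means at least 40% inhibition at 20 µM here, with at most 30% in a related deaminase screen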;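 further: plate controls were A3A with DMSO for no effect and wells lacking A3A enzyme for full effect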
Target sequence (P31941 whole entry, looked up): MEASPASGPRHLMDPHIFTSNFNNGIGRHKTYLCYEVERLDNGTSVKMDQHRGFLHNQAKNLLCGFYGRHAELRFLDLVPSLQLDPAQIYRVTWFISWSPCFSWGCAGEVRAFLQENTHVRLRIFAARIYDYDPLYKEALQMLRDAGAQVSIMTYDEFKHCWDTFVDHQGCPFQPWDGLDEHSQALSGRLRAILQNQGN
NALP1 inh: inhibitors of NALP1 inflammasome in yeast; S. cerevisiae NALP1/ASC/caspase-1 growth, X-gal OD620, 72 h; inhibition, % at 10 µM; 280,000 compounds, 0.61% hits; AID 2071; in the data active means inhibition mostly above about 24%, no sharp cut-off; inactive means mostly below about 32%
CTSL1 counter: counter-screen for PFM18AAP inhibitors: inhibitors of F. hepatica cathepsin L1 | recombinant F. hepatica cathepsin L1, Z-Leu-Arg-MCA fluorescence | inhibition, % at 5.96 µM | 300,000 compounds, 0.49% hits;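 active means inhibition above the mean of all tested compounds plus 3 SD, set per screening campaign, cut at about 17% in these data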;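 further: 0% = plate median of test compound wells and 100% = 1 µM Z-Phe-Ala-diazomethylketone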
HGIII-sPLA2 inh: Blocks human group III sPLA2 activity | inhibition, % at 12.2 µM | QFRET BODIPY PC-A2 liposome hydrolysis, fluorescence | Q9NZ20 | 370,000 compounds, 0.56% hits;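 active means inhibition above mean plus 3 SD of compounds lying within the high and low control bounds, cut at about 19% in these data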;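 further: 0% = median of test compound wells and 100% = no enzyme DMSO wells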
Target sequence (Q9NZ20 whole entry, looked up): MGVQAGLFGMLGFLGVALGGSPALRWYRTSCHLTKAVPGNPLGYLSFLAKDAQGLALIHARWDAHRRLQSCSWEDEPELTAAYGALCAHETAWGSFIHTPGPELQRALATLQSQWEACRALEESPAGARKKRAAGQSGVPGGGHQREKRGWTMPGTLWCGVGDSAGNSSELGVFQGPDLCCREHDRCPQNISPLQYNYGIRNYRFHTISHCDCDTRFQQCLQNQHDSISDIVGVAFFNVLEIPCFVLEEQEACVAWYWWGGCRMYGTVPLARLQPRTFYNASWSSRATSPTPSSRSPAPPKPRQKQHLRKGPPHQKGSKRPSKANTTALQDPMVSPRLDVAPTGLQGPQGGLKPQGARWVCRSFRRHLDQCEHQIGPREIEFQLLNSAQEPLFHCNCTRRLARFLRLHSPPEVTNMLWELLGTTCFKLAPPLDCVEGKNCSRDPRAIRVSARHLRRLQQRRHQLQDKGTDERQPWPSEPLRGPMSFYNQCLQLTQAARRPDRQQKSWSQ
APOBEC3A confirm: APOBEC3A (human) deaminase inhibition, confirmed; inhibition, % at 20 µM; 1,400 compounds, 63% hits; shares compounds with APOBEC3A inh; recombinant A3A, ssDNA deaminase UDG fluorescence assay;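 active means inhibition reaching a set limit, 80% of the first screen's cutoff, at 20 µM in any replicate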;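 further: plate controls were DMSO wells with A3A for no effect and wells lacking A3A enzyme for full effect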
UDG ctr A3A: inhibits UDG, flagging false APOBEC3A inhibitors; AID 504714; inhibition, % at 20 µM; UDG counterscreen, FAM/TAMRA uracil oligo fluorescence; shares compounds with APOBEC3A inh; 1,000 tested, under 10 active; call rule not given here
APOBEC3G confirm: APOBEC3G (human) deaminase inhibition, confirmed; shares compounds with APOBEC3G inh; recombinant A3G ssDNA deaminase, UDG/FAM-TAMRA fluorescence; inhibition, % at 20 µM; 890 compounds, 72% hits; AID 493152;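 active means inhibition reaching a set limit in any replicate at 20 µM, the limit being 80% of the first screen's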
UDG ctr A3G: E. coli UDG inhibition in APOBEC3G counter-screen | shares compounds with APOBEC3G inh | 710 tested, under 10 active | UDG counterscreen, FAM/TAMRA oligo fluorescence | inhibition, % at 20 µM;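 active means compounds giving 40% or more inhibition at 20 µM in any one of the three replicates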;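 further: plate controls were DMSO wells with UDG and oligo for no effect and DMSO wells lacking both for full effect; inhibitors lower the FAM signal released by uracil excision and alkaline cleavage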
sPLA2 confirm: human GIII-sPLA2 inhibition, confirmation | shares compounds with HGIII-sPLA2 inh | recombinant hGIII-sPLA2, BODIPY PC-A2 QFRET fluorescence | inhibition, % at 12.2 µM | 2,000 compounds, 34% hits | AID 743280;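 active means mean inhibition across triplicates above the hit cutoff set in the earlier primary screen, cut at about 19% in these data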;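 further: 0% = enzyme with DMSO and 100% = DMSO wells lacking enzyme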
535nm interf: 535nm fluorescence interference, HGIII-sPLA2 counter-screen; shares compounds with HGIII-sPLA2 inh; BODIPY FL product fluorescence interference, QFRET; inhibition, % at 12.2 µM; 2,000 compounds, 8.5% hits; AID 743282;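 active means average inhibition above the solvent-only control mean plus 3 SD, cut at about 6% in these data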;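 further: 0% = DMSO with substrate plus product and 100% = DMSO with substrate alone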
The depositor's hits bear a star; · = no result given.

SMILES	APOBEC3G inh	APOBEC3A inh	NALP1 inh	CTSL1 counter	HGIII-sPLA2 inh	APOBEC3G confirm	UDG ctr A3G	others
C[N+](C)(C)CCCCCC(=O)/C=N/O	11	53*	28	-1	22*	·	·	APOBEC3A confirm=66*;UDG ctr A3A=3;sPLA2 confirm=4;535nm interf=-5
O=C(NC(=S)Nc1ccccc1N1CCCCC1)c1ccco1	-5	-1	0	3	6	·	·
COC(=O)c1c(Sc2ccccc2)c2ccccc2n1C	11	58*	0	-7	20*	·	·	APOBEC3A confirm=82*;UDG ctr A3A=2;sPLA2 confirm=1;535nm interf=-4
CCOCCCn1c(-c2ccc(Cl)cc2)n[nH]c1=S	53*	0	1	0	22*	62*	-3	sPLA2 confirm=19;535nm interf=2
CCCN1Cc2cccc(C(=O)NCc3ccccc3OC)c2C1=O	-1	2	5	3	-7	·	·
COC(=O)c1cc(=O)nc2sc(-c3cccs3)nn12	-11	2	2	1	-1	·	·
O=C(c1ccccc1C(F)(F)F)N1CCC(Oc2cccnc2)CC1	·	·	·	·	2	·	·
O=c1c2ccccc2sn1-c1ccc(S(=O)(=O)N2CCCCC2)cc1	64*	-2	·	-6	5	65*	2
O=C(C1CC1)C1(C(=O)N2CCOCC2)CC(c2ccccn2)=NO1 (centres undefined)	·	·	·	·	12	·	·
S=c1[nH]nc(-c2ccccn2)n1/N=C/c1cccc2ccccc12	66*	-3	28	3	21*	70*	-3	sPLA2 confirm=27*;535nm interf=5
O=C(NCCO)[C@H](Cc1ccccc1)NC1(C(=O)NCCc2c[nH]c3ccccc23)CCCCC1	·	·	·	·	-57	·	·
COCCCNC(=S)NNC(=S)Nc1ccccc1	42*	2	32	-2	12	72*	2
Cc1nc2scc(-c3ccccc3)c2c(=O)n1N	-3	-4	-1	-5	1	·	·
CCN1CCN(C2=C(NS(=O)(=O)c3ccccc3)C(=O)c3ccccc3C2=O)CC1	-5	-4	-1	9	3	·	·
COc1ccc(-c2cc(C(F)(F)F)nc(N3CCCCCC3)n2)cc1	-2	-4	15	3	0	·	·
S=c1[nH]nc(-c2ccncc2)n1/N=C/C=C/c1ccccc1	63*	-5	-7	2	17	90*	-4
Cc1ccc(C)c(NC(=O)NNC(=O)CCc2ccccc2)c1	-3	2	8	3	-4	·	·
N#CC12C(=O)NC(=O)C1(C#N)C21CCCC1 (centres undefined)	·	·	·	·	22*	·	·	sPLA2 confirm=-3;535nm interf=-6
Cc1cc(C)c2c(=O)n(CC(=O)N3CCC(Cc4ccccc4)CC3)sc2n1	43*	2	12	·	·	58*	·
COc1ccc(C2NC(=S)N3C(c4ccc(OC)cc4)NC(=S)N23)cc1 (centres undefined)	45*	-3	-9	-2	4	34*	-3
COC(=O)c1ccc2nc(-c3ccccc3)c(Cc3cccc(Cl)c3)n2c1	·	·	·	·	7	·	·
O=C(CSc1nnc(-c2ccncc2)n1-c1ccccc1)N1CCN(c2ccc(Cl)cc2)CC1	15	44*	6	-5	0	·	·	APOBEC3A confirm=65*;UDG ctr A3A=0
O=C(NCc1ccccc1F)C1C2C=CC3(CN(Cc4ccccc4)C(=O)C13)O2 (centres undefined)	·	·	·	·	9	·	·
O=S(=O)(c1ccc(=S)[nH]c1)N1CCOCC1	44*	-1	·	·	7	73*	-2
O=S1(=O)c2ccc(Br)cc2OC[C@@H](c2ccccc2)N1Cc1cn(Cc2ccccc2)nn1	·	·	·	·	-1	·	·
SMILES	APOBEC3G inh	APOBEC3A inh	NALP1 inh	CTSL1 counter	HGIII-sPLA2 inh	APOBEC3G confirm	UDG ctr A3G	others
C[C@H](NC(=O)OCc1ccccc1)P(=O)(O)O	·	·	·	·	0	·	·
COc1cc(N=c2ssnc2Cl)cc(OC)c1	65*	0	-3	0	12	65*	·
c1ccc2c(c1)OCC(c1nnc3sc(-c4ccc5c(c4)OCO5)nn13)O2 (centres undefined)	57*	-2	8	0	6	48*	-3
S=C(Nc1ccc(Cl)cc1)OC1CCC12CCC(c1ccccc1)CC2 (centres undefined)	·	·	·	·	-1	·	·
CCSC1=NC(=O)/C(=C2/C=Cc3ccccc3N2CC)S1	21	40*	7	6	21*	·	·	APOBEC3A confirm=18;sPLA2 confirm=46*;535nm interf=9.6*
CS/C(N)=N/N=C/c1c(O)ccc2ccccc12	23	58*	-3	8	23*	·	·	APOBEC3A confirm=27;sPLA2 confirm=28*;535nm interf=0
O=C(Nc1ccc(OC(F)(F)F)cc1)Nc1c(-c2ccccc2)nc2ncccn12	·	·	·	·	-16	·	·
O=C(NNc1c2ccccc2nc2ccccc12)c1ccccc1O	7	5	17	2	9	·	·
Cc1ccc(C(=O)CSc2nnnn2C(C)C)c(C)c1	54*	-3	39	-1	-20	4	-2
CCCCNC(=O)[C@H]1C[C@H]1[C@@H](O)[C@H](CO)NC(=O)[C@H](COCc1ccccc1)NC(=O)OC(C)(C)C	-2	-1	19	-4	4	·	·
COc1cccc(/C=N/n2c(-c3cc(C)[nH]n3)n[nH]c2=S)c1	49*	-3	-5	-4	19*	83*	-2	sPLA2 confirm=23*;535nm interf=1
CCCCNC(=O)c1cn(CC)c2ccc(S(=O)(=O)N3CCCC3)cc2c1=O	-9	-8	22	1	1	·	·
COC/C=C/C1=CC2=CC(=O)C(C)(OC(=O)c3cccs3)C(=O)C2=CO1 (centres undefined)	8	20	·	1	·	·	·
O=C(Cn1nnc(-c2ccc(N3CCOCC3)cc2)n1)c1cccc(F)c1	·	·	·	·	-39	·	·
CCOC(=O)c1c(NC(=O)c2ccccc2Br)sc2c1CCc1ccccc1-2	46*	3	23	1	1	33*	-4
O=C(Oc1coc(CSc2ncccn2)cc1=O)c1ccc([N+](=O)[O-])cc1	·	·	·	·	-1	·	·
O=C(NC1CCCCN(Cc2ccc(OC(F)(F)F)cc2)C1=O)c1cccc(C(F)(F)F)c1 (centres undefined)	·	·	·	·	13	·	·
O=[N+]([O-])c1ccc(Cl)c(/C=N/n2c(-c3ccncc3)n[nH]c2=S)c1	48*	0	·	-4	-2	57*	-6
Cc1c2ccccc2cc(Cc2ccccc2)[n+]1C	8	43*	12	4	-8	·	·	APOBEC3A confirm=60*;UDG ctr A3A=-3
